# SKKanGAS inh: SKKanGAS growth inhibition. S. pyogenes SKKanGAS, kanamycin growth, BacTiter-Glo, 6 h. inhibition, % at 7.5 µM. 300,000 tested, 1.3% active;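 active means mean replicate score, as percent of positive control median, at least 50; inconclusive means mean below 50 but one replicate at or above 50; inactive means mean and every replicate below 50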;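 further: strain carries kanamycin resistance gene driven by streptokinase promoter and grows in 40 µg/ml kanamycin; loss of luminescence reflects streptokinase promoter inhibition or plain growth inhibition; 0% = median of DMSO wells and 100% = positive control at its reference dose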
# Beta apoptosis: blocks beta cell apoptosis; INS-1E cytokine-induced death, ATP luminescence, 48 h; percent of positive-control rescue, neutral wells zero; protection from apoptosis, % (concentration not given with the values); 300,000 tested, 0.8% active; AID 435005;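 active means Every replicate reaches about 75%, or at least half do and their mean reaches it too, limit read from the data; inconclusive means At least half of replicates reach the limit but their mean does not; inactive means Under half of replicates reach the limit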;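 further: 0% = cytokine-treated negative control wells and 100% = positive control rescue; higher means more ATP so stronger rescue from cytokine killing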
# Calb FLC: affects C. albicans growth with fluconazole | growth inhibition, % (no concentration beside the values) | C. albicans CaCi-2 (fluconazole-resistant clinical isolate) + fluconazole, Alamar Blue growth, 48 h | 300,000 tested, 0.57% active;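 active means growth inhibition above about 58% in most replicates, limit read from the data, passing the limit was not always enough; inconclusive means exactly half the replicates above a set limit; inactive means most replicates below a set limit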;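 further: all wells also contain fluconazole at 8 µg/ml as a sub-toxic cotreatment; 0% = median of DMSO wells and 100% = median of geldanamycin control wells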
# Mdm2-MdmX inh: disrupts the human Mdm2-MdmX interaction; O15151+Q00987; SaOS-2 split-luciferase Mdm2/MdmX complementation, luminescence; inhibition, % at 8 µM; 330,000 tested, 3% active; AID 485346;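 active means inhibition of at least 50% at 8 µM in the primary screen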
# Target sequence (O15151 whole entry, looked up): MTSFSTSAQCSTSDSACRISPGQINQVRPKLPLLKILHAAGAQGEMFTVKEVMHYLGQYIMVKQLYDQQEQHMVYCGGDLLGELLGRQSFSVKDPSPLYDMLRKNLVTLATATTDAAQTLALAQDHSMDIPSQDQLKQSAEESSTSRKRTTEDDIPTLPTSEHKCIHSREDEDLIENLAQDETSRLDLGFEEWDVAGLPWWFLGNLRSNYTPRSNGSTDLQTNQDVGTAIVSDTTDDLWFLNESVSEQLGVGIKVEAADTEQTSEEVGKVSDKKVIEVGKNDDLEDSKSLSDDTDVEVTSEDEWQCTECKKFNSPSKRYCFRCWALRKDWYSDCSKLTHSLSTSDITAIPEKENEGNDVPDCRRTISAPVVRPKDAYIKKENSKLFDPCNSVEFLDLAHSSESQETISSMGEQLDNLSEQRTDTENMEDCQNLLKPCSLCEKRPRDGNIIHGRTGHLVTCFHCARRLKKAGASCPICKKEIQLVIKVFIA
# Target sequence (Q00987 whole entry, looked up): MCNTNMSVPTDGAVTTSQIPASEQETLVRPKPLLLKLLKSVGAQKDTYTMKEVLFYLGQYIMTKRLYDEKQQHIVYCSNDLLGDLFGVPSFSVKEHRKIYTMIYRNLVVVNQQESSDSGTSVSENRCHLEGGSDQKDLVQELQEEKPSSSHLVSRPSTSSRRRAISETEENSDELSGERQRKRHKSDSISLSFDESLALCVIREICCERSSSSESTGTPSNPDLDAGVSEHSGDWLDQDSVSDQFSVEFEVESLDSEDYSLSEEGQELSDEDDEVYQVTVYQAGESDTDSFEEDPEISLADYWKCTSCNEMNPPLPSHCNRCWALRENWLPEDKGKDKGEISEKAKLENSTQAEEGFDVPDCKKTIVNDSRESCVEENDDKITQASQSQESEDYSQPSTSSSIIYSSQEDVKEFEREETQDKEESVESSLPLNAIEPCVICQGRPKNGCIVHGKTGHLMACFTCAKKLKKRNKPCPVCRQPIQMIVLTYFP
# CSC inhib: cancer stem cell inhibition; AID 2717; inhibition, % at 7.5 µM; 300,000 tested, 1.1% active; cancer stem cell-like cells viability, luminescence; in the data active means inhibition above about 75%; inconclusive means no clear call, values can overlap the other calls; tested in HMLE shEcad cells
# MPTP block: permeability transition pore inhibition; isolated mouse mitochondria, Ca2+ swelling absorbance, 30 min; inhibition, % at 10 µM; AID 602449; 360,000 tested, 1.4% active;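 active means inhibition of 50% or more, scaled per plate between neutral and stimulator controls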;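 further: 0% = DMSO wells given calcium and 100% = 1 mM EGTA wells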
# Mdm2 MdmX conf: confirmation of human Mdm2/MdmX interaction inhibitors. shares compounds with Mdm2-MdmX inh. Mdm2-MdmX binding, luminescent assay. inhibition, % at 8 µM. 10,000 tested, 55% active. AID 489028; in the data active means inhibition above about 40%
# Full FLuc ctr: counter-screen for Mdm2/MdmX inhibitors: full-length luciferase; AID 504607; SaOS-2 full-length luciferase counterscreen, luminescence; 6,200 tested, 77% active; shares compounds with Mdm2-MdmX inh; inhibition, % at 8 µM;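 active means mean inhibition at 8 µM reaching about 37%, which flags the compound as non-specific, limit read from the data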;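 further: p53-null SaOS-2 cells with luciferase driven by a doxycycline-inducible promoter; compound on cells about two nights before reading with doxycycline added after day one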
# MPTP counter: membrane potential counter-screen of mitochondrial pore inhibitors; shares compounds with MPTP block; isolated mitochondria, Rhodamine 123 fluorescence; inhibition, % at 10 µM; 5,000 tested, 78% active; in the data active means inhibition above about 22%;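 further: 0% = DMSO vehicle and 100% = positive control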
# MPTP swell DR: dose response confirmation of mitochondrial permeability transition pore inhibitors; 780 tested, 58% active; AID 651561; shares compounds with MPTP block; isolated mitochondria swelling, absorbance; IC50, µM; in the data active means IC50 below about 20 µM
# MPTP cs DR: counter-screen for mitochondrial permeability transition pore inhibitors, dose response | shares compounds with MPTP block | isolated mitochondria counterscreen, fluorescence read-out | IC50, µM | 780 tested, 49% active | AID 651564; in the data active means IC50 below about 80 µM
# * marks the source's active call; other numbers are inactive results; i = inactive; ? = inconclusive; nt = no result shown. Hits are enriched below; roughly 5.4% of the tested compounds scored in any of these assays.
SMILES,SKKanGAS inh,Beta apoptosis,Calb FLC,Mdm2-MdmX inh,CSC inhib,MPTP block,Mdm2 MdmX conf,Full FLuc ctr,MPTP counter,others
CCCCCCc1cc2cc(C(=O)Nc3ccccc3OC)c(=O)oc2cc1O,5.4,19.4,-1.4,95.3*,19.5,57.0*,8.9,nt,-5.3,MPTP swell DR=2.57*;MPTP cs DR=<2.5*
Cc1ccc(CNC(=O)C(=O)NCC2CCCO2)cc1 (configuration not stated),-0.1,-6.4,-1.0,-21.9,6.3,0.9,nt,nt,nt,
O=C(Nc1ccc(OC(F)F)c(Cl)c1)Nc1ccc2c(c1)OCO2,-4.2,9.4,-17.5,40.0,97.5*,92.0*,nt,nt,88.2*,
COc1cc(/C=C2/SC(=S)N(CCC(=O)Nc3ccc(C(=O)O)cc3)C2=O)cc(OC)c1OC,31.5,-1.2,16.4,14.3,0.1,0.0,nt,nt,nt,
N#C/C(=N\Nc1cccc(C(F)(F)F)c1)C(=O)c1ccsc1,32.6,47.1,22.8,78.1*,52.2,83.9*,63.2*,66.7*,57.2*,
Cc1ccc(NCN2C(=O)c3ccccc3C2=O)cc1Cl,nt,nt,nt,nt,nt,-0.4,nt,nt,nt,
CCOC(=O)Cc1nnc2c(Nc3ccc(Cl)cc3)nc3nonc3n12,?,26.8,-8.5,92.5*,56.1,93.8*,40.4*,44.4*,86.7*,
O=C(/C(N=Nc1cccc([N+](=O)[O-])c1)=C(/O)c1ccc(Br)cc1)C(F)(F)F,83.7*,105.0*,-3.0,96.1*,99.0*,78.5*,87.9*,24.9,62.5*,
O=C(CN(C(=O)c1ccc(Cl)cc1)C1CCCCC1)Nc1ccc(Cl)c([N+](=O)[O-])c1,13.9,33.7,-0.7,65.0*,31.2,64.4*,43.2*,71.7*,85.5*,
CS(=O)(=O)c1ccccc1COC(=O)Nc1ccc(Cl)cc1,-8.7,4.2,5.7,10.6,-18.9,1.0,nt,nt,nt,
NC(=O)NCc1ccc(F)cc1,-5.3,-17.5,-4.6,9.8,-14.7,-1.0,nt,nt,nt,
COc1ccc(N(CC(=O)NCCc2ccccc2)C(=O)CCC(=O)Nc2nccs2)c(OC)c1,-7.0,1.6,4.6,-4.1,-9.5,0.5,nt,nt,nt,
O=C(COc1ccc2c(-c3ccccc3)cc(=O)oc2c1)Nc1cccnc1,2.9,-3.9,2.8,67.6*,-6.1,85.2*,42.5*,82.4*,86.6*,
CC(C)(C)NC(=O)CN1C(=O)NC(c2ccccc2)(c2ccccc2)C1=O,-9.0,-3.5,1.6,15.7,nt,2.6,nt,nt,nt,
COc1ccc(N2CCN(C(=O)CC(C)S(=O)(=O)c3ccc4c(c3)NC(=O)CO4)CC2)cc1 (configuration not stated),2.0,-2.9,-3.9,32.4,-4.8,0.4,nt,nt,nt,
COC(=O)c1c(NC(=O)c2ccccc2)sc(C(N)=O)c1C,0.3,nt,6.9,7.2,nt,0.3,nt,nt,nt,
c1ccc(CNc2ncnc3sc4c(c23)CCC4)nc1,1.4,-6.3,0.1,30.7,-9.3,-1.1,nt,nt,nt,
CC(C)=N/N=C(\N)SCc1ccccc1,-0.5,1.8,-3.7,4.1,18.8,1.1,nt,nt,nt,
N#Cc1cc2c(nc1SCC(=O)Nc1sc3c(c1C#N)CCC3)CCC2,8.0,1.4,8.4,-10.0,-0.2,0.4,nt,nt,nt,
CCN1/C(=C/c2ccc3cc(C)ccc3[n+]2CC)Sc2ccc3sccc3c21,114.8*,140.4*,101.1*,100.5*,49.3,80.4*,87.1*,16.5,87.0*,
COCCN1CCCC(CNCc2cn(C)nc2-c2ccc(Oc3ccccc3)cc2)C1 (configuration not stated),2.5,3.8,-23.0,71.3*,3.3,90.7*,60.3*,50.0*,-9.6,MPTP swell DR=4.75*;MPTP cs DR=>80
CC(SCc1ccccc1)C(=O)N/N=C/c1cccs1 (configuration not stated),-9.1,-15.1,-22.8,-16.4,-10.8,1.0,nt,nt,nt,
COc1ccccc1N1CC(O)=C(c2nc3ccccc3c(=O)[nH]2)C1=N,6.5,-9.5,-4.6,35.2,-13.8,-0.9,nt,nt,nt,
Oc1ccc(/C=N/Nc2ccc(C(F)(F)F)cn2)c(O)c1,8.4,72.7,100.4*,64.1*,102.4*,2.4,36.2,55.6*,nt,
COc1ccc(NC(=O)N2CCC(NC(=O)c3ccco3)CC2)cc1,2.0,-2.9,22.0,18.7,-7.1,-1.3,nt,nt,nt,
SMILES,SKKanGAS inh,Beta apoptosis,Calb FLC,Mdm2-MdmX inh,CSC inhib,MPTP block,Mdm2 MdmX conf,Full FLuc ctr,MPTP counter,others
Cc1oc2c(c1C(=O)NCc1cccnc1)C(=O)c1ccccc1C2=O,85.9*,nt,-13.3,99.4*,100.5*,nt,97.8*,4.0,nt,
COc1ccc(NC(=O)CCCc2ccccc2)c(OC)c1,-0.9,2.3,3.6,8.9,-16.0,-0.3,nt,nt,nt,
Cc1ccc(S(=O)(=O)N2CCN(C(=O)COC(=O)C3CC3C)CC2)c(C)c1 (configuration not stated),nt,-1.4,nt,-37.4,-6.1,-0.5,nt,nt,nt,
CC(C)[C@H](NC(=O)c1ccco1)C(=O)OCc1cc(=O)n2c(n1)sc1ccccc12,4.6,-8.5,2.8,20.9,-29.3,1.4,nt,nt,nt,
COc1ccc(Oc2ccc(/C=C/C(=O)c3ccc(O)cc3)cc2[N+](=O)[O-])cc1,-10.8,9.8,-6.6,97.5*,94.0*,87.6*,32.8,nt,66.0*,
CCCCCCc1cc2cc(S(=O)(=O)c3ccc(F)cc3)c(=O)oc2cc1O,11.8,2.7,-3.1,57.5*,30.1,81.4*,51.2*,84.8*,93.1*,
CSc1ccc(CN(C)C(=O)c2cccc(S(=O)(=O)N3CCN(Cc4ccccc4)CC3)c2)cc1,-4.0,55.4,-3.6,12.5,-4.3,27.4,nt,nt,nt,
Fc1ccc(Nc2nnc(C(F)(F)F)s2)cc1Cl,27.5,46.2,-6.9,73.4*,48.3,75.3*,68.0*,57.2*,86.0*,
Cc1ccc(Nc2nc3nonc3[nH]c2=O)cc1Cl,106.1*,19.5,0.1,76.0*,2.4,91.6*,80.1*,72.0*,99.3*,
Cc1cc(C)nc(/N=C(\N)Nc2cccc(OCc3ccccc3)c2)n1,12.0,-27.9,-26.4,72.9*,-11.9,82.9*,50.0*,66.0*,64.1*,
COCCCNC(=O)C[C@@H]1C[C@@]2(C(=O)OC)CCCCC=C2N(Cc2cccc3ccccc23)C1=O,nt,nt,nt,nt,nt,-0.6,nt,nt,nt,
COc1cccc(-c2cccc(NC(=O)C3CCN(Cc4ccon4)CC3)c2)c1,-2.7,-7.7,0.3,4.5,1.1,-1.1,nt,nt,nt,
COc1ccc(Sc2nc(-c3ccccc3)ncc2C(=O)O)cc1,nt,-0.5,60.3,25.8,-2.6,-0.9,nt,nt,nt,
